Compounds with a hit are over-represented: about 4% of the library has one in this group of screens.
TROY NFkB inh – inhibitors of TROY-driven NF-kB signaling, primary screen, Q293 LMP1-TROYcd cells, NF-kB luciferase, uHTS | Q293 LMP1-TROYcd NF-kB luciferase reporter, 4 h | inhibition, % at 10 µM | actives 0.98% (n = 360,000) | AID 1347056, 2019;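 active means compounds whose plate-normalised and pattern-corrected inhibition of the luciferase reporter signal at the single screening dose is 50% or more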
HIF-2a inh – HIF-2a reporter inhibitors, primary screen, luminescence, 786-0 RCC cells; 786-0 RCC cells HIF-2a reporter, luciferase luminescence, overnight; inhibition, % at 18.8 µM; actives 0.72% (n = 360,000);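 active means inhibition of the luminescence signal of 40% or more relative to plate controls, in a single-dose primary screen at 18.75 µM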
TWEAK Fn14 block – inhibitors of TWEAK-Fn14 signaling, primary screen, luciferase reporter cells, uHTS | inhibition, % at 10 µM | TWEAK-stimulated Fn14 reporter cells, luciferase luminescence, 8 h | actives 2% (n = 360,000); in the data active means inhibition above about 50%
KKLEB tox – cytotoxicity in KKLEB CF airway cells, primary screen, cytotoxicity control for CF NF-kB inhibitor project, cell-based, uHTS, fluorescence assay plates. KKLEB CF airway cells viability, ATPlite luminescence, overnight; hits give low values; cells stimulated with P. aeruginosa culture filtrate. activity change (cytotoxicity), % at 5 µM. actives 0.36% (n = 360,000). AID 602141, 2011;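 active means corrected activity change at or below -50% at 5 µM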
Peg3 prom inh – Peg3 promoter-driven luciferase inhibitors, primary screen, cell-based, HeLa, luciferase luminescence. HeLa PEG-Prom luciferase reporter, overnight. inhibition, % at 20 µM. actives 1.7% (n = 360,000). AID 588405, 2011;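 active means inhibition of at least 50% at 20 µM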
CF NFkB inh – inhibitors of PAF-induced NF-kB signaling, primary screen, cell-based, GFP fluorescence, uHTS | KKLEB NF-kB-GFP reporter, GFP fluorescence overnight | inhibition, % at 5 µM | actives 0.86% (n = 360,000) | AID 588850, 2011;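 active means at least 50% inhibition at 5 µM, scaled per plate between neutral and stimulator controls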;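 further: PAF is a Pseudomonas aeruginosa culture filtrate used as stimulus; plate controls were PAF-stimulated DMSO wells for no effect and unstimulated DMSO wells for full effect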
Starred values were filed as active, the others as inactive; . = no result given.

SMILES	TROY NFkB inh	HIF-2a inh	TWEAK Fn14 block	KKLEB tox	Peg3 prom inh	CF NFkB inh
O=c1c2ccsc2ncn1Cc1cccc(C(F)(F)F)c1	0.7	16.6	-5.0	-3.1	8.6	0.8
O=c1[nH]c(/C(Cl)=C/c2cc(Cl)ccc2O)nc2cc(Cl)ccc12	18.1	-93.3	49.3	-53.1*	21.3	16.6
CC(C)(C)NC(=O)C(c1ccc(C#N)cc1)n1c(=O)c(-c2ccco2)nc2ccccc21 (stereo not given)	.	-0.8	.	.	.	.
FC(F)(F)c1cc(CCN2CCNC[C@@H]2CC2CCCCC2)cc(C(F)(F)F)c1	-29.5	5.2	-3.1	-22.3	95.5*	19.9
CCN(CC)S(=O)(=O)c1ccc(/C=C/C(=O)Nc2ccc(F)cc2F)cc1	3.1	-83.9	75.9*	-4.2	-42.8	7.7
Cc1ccc(S(=O)(=O)NCCC2=CCCCC2)cc1	-14.1	-6.1	-4.6	8.3	-11.8	8.2
COc1cc(OC)nc(Nc2nc(C(N)Cc3ccc(Cl)cc3)cs2)n1 (stereo not given)	-9.7	7.4	-36.5	-10.6	98.8*	11.8
Cc1cc(=O)[nH]c(SCC(=O)Nc2cccc3ccccc23)c1C#N	51.8*	-6.2	15.3	-0.2	0.6	12.1
Cc1cccc(C)c1NC(=O)CN(C)C(=O)C1CC1C (stereo not given)	-22.1	5.4	-5.8	-15.5	-1.7	-20.4
O=C(Nc1nc2ccccc2s1)c1cccc(S(=O)(=O)N2CCc3ccccc32)c1	20.4	-141.8	69.9*	7.5	-52.5	-15.9
Cc1ccc2nc3sc(C(=O)Nc4c(C)[nH]c(=O)[nH]c4=O)c(N)c3cc2c1	8.0	-33.2	53.4*	-0.8	-82.1	0.8
O=C(CSCC(=O)N1CCN(c2ccccc2)CC1)Nc1nc(-c2ccc(Cl)s2)cs1	30.5	-139.0	72.0*	-21.8	-30.8	8.0
Cc1nc(N2CCN(c3ccccn3)CC2)c2c(C)c(C(=O)N3CCN(c4ccccc4F)CC3)sc2n1	40.0	12.3	23.4	-17.3	72.0*	11.5
Cc1cc(NC(=O)CCCSc2nc(-c3ccco3)cc(C(F)(F)F)n2)n(-c2ccccc2)n1	.	16.7	61.6*	-1.9	10.3	17.9
O=C(N/N=C/c1cn(Cc2ccccc2)c2ccccc12)c1cccnc1	7.0	-17.4	53.6*	-9.0	17.5	3.6
N#Cc1c(NC(=O)c2ccccc2)sc2c1CCCCC2	0.8	-129.1	38.4	-15.4	-292.5	1.5
COc1cccc(N2C(=O)CC(NNC(=O)c3cccs3)C2=O)c1 (stereo not given)	-10.4	10.7	-2.1	11.6	12.2	9.0
COc1ccc(CCn2c(C3CCCCC3)nc3c(c(=O)c4ccccc4n3C)c2=O)cc1	64.8*	32.4	0.2	-0.4	44.1	15.9
CCC(C)(C)c1ccc2c(c1)C(=O)c1ccccc1C2=O	48.0	-180.9	61.1*	-12.7	-254.4	21.6
CC(C(=O)NC1CCCc2ccccc21)N1CCN(c2ccc(F)cc2)CC1 (stereo not given)	12.5	7.2	13.5	-3.9	13.2	9.6
COCc1cccc(-c2csc(C(N)c3ccc(F)c(F)c3)n2)c1 (stereo not given)	-16.4	-12.5	-14.9	-6.0	-27.3	-5.3
CCN(CC(=O)Nc1cccc(OC)c1)C(=O)c1ccncc1	7.5	8.0	29.1	1.7	18.9	-1.9
FC(F)(F)c1cc(CCN2CCNC[C@@H]2Cc2ccccc2)cc(C(F)(F)F)c1	-23.8	-2.0	2.5	-10.6	102.0*	24.7
CC(CNC(=O)CC(C)(C)C)NC(=O)CC(C)(C)C (stereo not given)	0.9	9.5	-11.8	-10.2	-7.7	4.9
CCOCCCNC(=O)/C(C#N)=C/c1cc(OC)c(O)c([N+](=O)[O-])c1	18.9	18.3	34.9	-27.6	10.3	9.9
Cc1cc(NC(=O)COc2coc(CN3CCN(c4ccccc4)CC3)cc2=O)no1	-18.6	0.6	2.0	11.8	-3.7	-3.2
COc1cc(C)c(/C=C(\C#N)C(=O)Nc2cccc(C)c2)cc1C(C)C	83.8*	8.9	86.3*	1.8	8.7	-7.0
O=C(Nc1ccccc1)c1nc[nH]c1C(=O)NCCNC(=O)c1[nH]cnc1C(=O)Nc1ccccc1	8.8	-5.0	16.8	-10.7	40.6	66.5*

Screening data as filed in PubChem BioAssay.
